Among the data in the supplement of paper PMC10849652 are log2 fold change values, retold here.

The full data set covers some 8,800 targets. This sample favours those with a hit. About 0.5% of all pairs of compound and target were hits. Values without a mark were called inactive.

Holding throughout (assay): log2 fold change, soluble protein after heating vs DMSO (PISA); higher = thermal stabilisation; K562 lysate, 10 uM; active = over 0.2 and 3.5 SD of the protein, either way, in both replicates (recomputed)
Compound in test [1]: C1=CC=C(C=C1)[C@H](COC2=CC3=C(C=C2)NC(=O)N3)NC(=O)C4=CC=CN(C4=O)CC5=CC(=C(C=C5)F)F
The procedure, abridged: (§1)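 Log-two fold change in thermal stability relative to solvent controls is reported from duplicates. For each sample, crude K562 extract from dounce-homogenised pellets in PBS pH 7.4 with 1 mM MgCl2, at 1 mg/mL protein, was treated with 10 μM compound for 30 min. Aliquots heated for 3 min across 48°C-58°C were pooled, brought to 0.5% NP-40 at 4°C and cleared at 21,000xg for 90 min. The supernatant was quantified by TMTpro 16plex LC-MS/MS with channel sums equalised.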

Compound in test [2]: CC1=C(SC2=C1C(=N[C@H](C3=NN=C(N32)C)CC(=O)N)C4=CC=C(C=C4)Cl)C
The procedure, abridged:
as §1

Compound in test [3]: CC1=C2C(=CC=C1)N=C(N(C2=O)C3=CC=CC=C3C)CN4C=NC5=C(N=CN=C54)N
The procedure, abridged: as §1

Compound in test [4]: Cc1sc2c(c1C)C(c1ccc(Cl)cc1)=N[C@@H](CC(=O)OC(C)(C)C)c1nnc(C)n1-2
The procedure, abridged: as §1

Compound in test [5]: c1ccc([C@@H]2C[C@H]2NC2CCNCC2)cc1
The procedure, abridged: as §1

Sequence of UniProt Q5XPI4 (Q5XPI4 whole entry, looked up): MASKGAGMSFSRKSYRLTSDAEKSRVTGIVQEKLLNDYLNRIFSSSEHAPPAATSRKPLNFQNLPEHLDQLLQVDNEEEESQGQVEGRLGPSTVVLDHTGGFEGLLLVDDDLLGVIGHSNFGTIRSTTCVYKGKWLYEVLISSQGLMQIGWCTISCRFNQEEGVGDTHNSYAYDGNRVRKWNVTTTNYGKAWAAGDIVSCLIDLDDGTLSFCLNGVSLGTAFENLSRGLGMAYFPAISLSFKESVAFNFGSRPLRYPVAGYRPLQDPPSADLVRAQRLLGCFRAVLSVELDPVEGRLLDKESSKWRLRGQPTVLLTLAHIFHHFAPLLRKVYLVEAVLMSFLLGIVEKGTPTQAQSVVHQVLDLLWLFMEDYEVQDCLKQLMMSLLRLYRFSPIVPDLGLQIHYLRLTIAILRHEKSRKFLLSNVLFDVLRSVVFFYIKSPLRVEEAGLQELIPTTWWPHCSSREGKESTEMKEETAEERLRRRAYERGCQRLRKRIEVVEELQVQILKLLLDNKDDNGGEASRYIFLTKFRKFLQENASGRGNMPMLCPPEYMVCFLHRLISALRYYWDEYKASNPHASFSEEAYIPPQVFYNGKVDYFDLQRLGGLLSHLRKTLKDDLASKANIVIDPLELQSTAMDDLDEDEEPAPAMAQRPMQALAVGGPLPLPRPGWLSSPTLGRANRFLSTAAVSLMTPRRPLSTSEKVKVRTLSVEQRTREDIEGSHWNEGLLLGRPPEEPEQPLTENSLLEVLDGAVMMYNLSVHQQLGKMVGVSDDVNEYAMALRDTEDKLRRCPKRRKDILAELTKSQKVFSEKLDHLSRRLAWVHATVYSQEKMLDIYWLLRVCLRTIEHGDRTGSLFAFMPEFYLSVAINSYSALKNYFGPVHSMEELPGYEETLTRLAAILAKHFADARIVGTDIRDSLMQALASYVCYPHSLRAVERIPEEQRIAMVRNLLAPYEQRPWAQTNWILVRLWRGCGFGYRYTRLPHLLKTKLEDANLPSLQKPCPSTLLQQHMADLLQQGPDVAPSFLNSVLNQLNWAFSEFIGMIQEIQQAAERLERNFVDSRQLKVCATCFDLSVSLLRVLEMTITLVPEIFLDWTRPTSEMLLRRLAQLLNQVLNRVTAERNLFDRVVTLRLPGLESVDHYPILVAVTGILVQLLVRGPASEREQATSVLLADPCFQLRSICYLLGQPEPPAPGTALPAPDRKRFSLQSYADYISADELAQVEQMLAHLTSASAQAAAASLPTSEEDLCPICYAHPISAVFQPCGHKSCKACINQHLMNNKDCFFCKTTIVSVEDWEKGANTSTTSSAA
Sequence of UniProt Q86U06 (Q86U06 whole entry, looked up): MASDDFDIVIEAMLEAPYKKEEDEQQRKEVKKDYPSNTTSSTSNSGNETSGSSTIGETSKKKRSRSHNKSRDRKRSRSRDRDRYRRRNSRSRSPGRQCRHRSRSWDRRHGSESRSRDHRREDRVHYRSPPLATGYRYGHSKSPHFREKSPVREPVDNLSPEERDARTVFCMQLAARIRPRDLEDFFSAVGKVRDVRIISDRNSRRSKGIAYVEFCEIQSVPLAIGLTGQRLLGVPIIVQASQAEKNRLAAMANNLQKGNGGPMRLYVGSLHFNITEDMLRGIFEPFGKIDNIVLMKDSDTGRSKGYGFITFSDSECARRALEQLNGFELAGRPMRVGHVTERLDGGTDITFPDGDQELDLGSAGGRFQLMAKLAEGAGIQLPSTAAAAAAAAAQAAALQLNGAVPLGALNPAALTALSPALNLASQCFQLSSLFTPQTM
Sequence of UniProt Q9BVS4 (Q9BVS4 whole entry, looked up): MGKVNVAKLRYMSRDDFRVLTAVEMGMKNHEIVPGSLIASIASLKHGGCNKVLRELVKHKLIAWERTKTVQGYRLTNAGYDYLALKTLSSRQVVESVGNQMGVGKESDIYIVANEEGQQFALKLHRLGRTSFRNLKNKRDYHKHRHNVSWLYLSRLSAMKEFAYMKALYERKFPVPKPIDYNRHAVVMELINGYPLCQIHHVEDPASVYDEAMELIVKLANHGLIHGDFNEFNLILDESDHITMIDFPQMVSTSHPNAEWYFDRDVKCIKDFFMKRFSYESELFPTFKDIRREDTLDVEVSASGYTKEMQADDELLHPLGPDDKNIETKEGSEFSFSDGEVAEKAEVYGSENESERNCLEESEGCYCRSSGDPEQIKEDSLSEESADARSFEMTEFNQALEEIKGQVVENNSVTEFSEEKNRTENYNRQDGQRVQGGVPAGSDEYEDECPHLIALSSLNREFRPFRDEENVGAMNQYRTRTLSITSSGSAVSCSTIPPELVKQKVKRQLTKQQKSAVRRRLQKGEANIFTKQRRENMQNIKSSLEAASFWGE
Sequence of UniProt P61586 (P61586 whole entry, looked up): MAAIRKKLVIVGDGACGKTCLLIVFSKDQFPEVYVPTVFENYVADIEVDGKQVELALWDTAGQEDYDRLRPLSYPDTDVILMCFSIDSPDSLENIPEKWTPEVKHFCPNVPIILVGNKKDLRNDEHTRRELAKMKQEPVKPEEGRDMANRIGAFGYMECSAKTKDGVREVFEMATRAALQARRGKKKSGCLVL
Sequence of UniProt O94855 (O94855 whole entry, looked up): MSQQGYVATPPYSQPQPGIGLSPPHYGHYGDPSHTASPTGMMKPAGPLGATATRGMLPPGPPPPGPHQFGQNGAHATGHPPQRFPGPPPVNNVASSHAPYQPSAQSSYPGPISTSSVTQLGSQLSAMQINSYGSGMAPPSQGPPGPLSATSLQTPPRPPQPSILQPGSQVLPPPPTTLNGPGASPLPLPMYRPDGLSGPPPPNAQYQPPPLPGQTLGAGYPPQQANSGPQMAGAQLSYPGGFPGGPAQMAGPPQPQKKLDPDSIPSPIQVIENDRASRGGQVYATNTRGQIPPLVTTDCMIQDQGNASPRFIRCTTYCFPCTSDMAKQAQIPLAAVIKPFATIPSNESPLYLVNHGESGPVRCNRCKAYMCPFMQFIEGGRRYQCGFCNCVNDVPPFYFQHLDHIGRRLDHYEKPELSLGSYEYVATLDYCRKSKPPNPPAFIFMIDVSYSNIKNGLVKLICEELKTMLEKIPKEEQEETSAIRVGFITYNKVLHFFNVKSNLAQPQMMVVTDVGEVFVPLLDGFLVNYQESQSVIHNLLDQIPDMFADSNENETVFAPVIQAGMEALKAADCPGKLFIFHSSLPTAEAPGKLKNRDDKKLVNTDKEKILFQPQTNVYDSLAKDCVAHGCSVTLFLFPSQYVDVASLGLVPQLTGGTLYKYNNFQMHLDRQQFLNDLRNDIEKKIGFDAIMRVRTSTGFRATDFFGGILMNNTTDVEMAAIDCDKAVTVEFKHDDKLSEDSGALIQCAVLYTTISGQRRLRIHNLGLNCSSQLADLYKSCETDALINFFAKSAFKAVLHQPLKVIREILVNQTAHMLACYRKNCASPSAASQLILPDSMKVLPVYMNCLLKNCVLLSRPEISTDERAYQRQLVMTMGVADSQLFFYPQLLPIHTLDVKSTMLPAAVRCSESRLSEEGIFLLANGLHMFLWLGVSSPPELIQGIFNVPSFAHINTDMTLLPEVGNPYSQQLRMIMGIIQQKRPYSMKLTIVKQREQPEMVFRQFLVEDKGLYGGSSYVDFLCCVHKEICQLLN
Sequence of UniProt P60059 (P60059 whole entry, looked up): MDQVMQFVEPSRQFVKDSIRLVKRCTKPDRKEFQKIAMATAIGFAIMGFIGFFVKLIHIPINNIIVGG
Sequence of UniProt Q9NR31 (Q9NR31 whole entry, looked up): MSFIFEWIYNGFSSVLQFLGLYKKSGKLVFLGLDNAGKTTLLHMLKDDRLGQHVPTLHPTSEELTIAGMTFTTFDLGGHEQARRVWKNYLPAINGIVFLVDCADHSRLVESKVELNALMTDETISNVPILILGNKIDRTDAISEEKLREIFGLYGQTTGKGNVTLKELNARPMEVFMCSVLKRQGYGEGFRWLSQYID
Sequence of UniProt Q6NUQ1 (Q6NUQ1 whole entry, looked up): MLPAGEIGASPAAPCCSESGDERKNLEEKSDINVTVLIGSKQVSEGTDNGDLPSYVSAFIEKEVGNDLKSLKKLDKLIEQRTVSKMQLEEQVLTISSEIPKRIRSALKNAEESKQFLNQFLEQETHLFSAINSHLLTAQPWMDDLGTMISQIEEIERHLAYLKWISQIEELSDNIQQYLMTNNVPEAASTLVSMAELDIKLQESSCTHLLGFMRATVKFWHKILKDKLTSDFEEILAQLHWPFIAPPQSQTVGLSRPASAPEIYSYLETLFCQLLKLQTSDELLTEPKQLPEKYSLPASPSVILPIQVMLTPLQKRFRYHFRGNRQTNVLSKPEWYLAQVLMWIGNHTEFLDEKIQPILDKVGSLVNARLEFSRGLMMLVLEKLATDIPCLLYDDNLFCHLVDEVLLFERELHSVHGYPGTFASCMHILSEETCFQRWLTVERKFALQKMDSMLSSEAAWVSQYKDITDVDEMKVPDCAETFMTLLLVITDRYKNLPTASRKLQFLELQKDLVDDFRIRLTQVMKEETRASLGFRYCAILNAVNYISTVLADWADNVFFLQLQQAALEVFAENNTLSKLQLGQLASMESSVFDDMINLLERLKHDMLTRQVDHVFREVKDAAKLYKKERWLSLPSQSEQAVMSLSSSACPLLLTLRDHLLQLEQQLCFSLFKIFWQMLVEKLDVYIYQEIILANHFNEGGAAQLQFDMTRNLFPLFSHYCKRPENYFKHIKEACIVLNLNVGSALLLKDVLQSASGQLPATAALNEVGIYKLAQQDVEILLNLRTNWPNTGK
Sequence of UniProt Q9HBH5 (Q9HBH5 whole entry, looked up): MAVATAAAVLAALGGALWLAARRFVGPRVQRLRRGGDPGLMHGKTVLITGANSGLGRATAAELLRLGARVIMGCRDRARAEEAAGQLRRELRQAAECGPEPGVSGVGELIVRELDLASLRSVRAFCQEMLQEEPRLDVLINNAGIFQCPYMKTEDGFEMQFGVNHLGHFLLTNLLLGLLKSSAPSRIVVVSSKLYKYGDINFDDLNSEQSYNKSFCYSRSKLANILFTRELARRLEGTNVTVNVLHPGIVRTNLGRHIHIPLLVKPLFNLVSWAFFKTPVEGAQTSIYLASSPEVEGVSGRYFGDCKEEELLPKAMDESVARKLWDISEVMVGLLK

As for RPLP0P6 (UniProt Q8NHW5), the log2 fold change was 0.052 in test [1]; -0.038 in test [2]; -0.002 in test [3]; -0.026 in test [4]; -0.027 in test [5].

For the target RAE1 (UniProt P78406), the log2 fold change in test [1] was -0.022; in test [2] it was -0.081; in test [3], -0.005; in test [4], 0.07; in test [5] it was -0.022.

For the target RAD54L2 (UniProt Q9Y4B4), the log2 fold change is 0.139 in test [1]; 0.144 in test [2]; 0.029 in test [3]; -0.131 in test [4]; 0.147 in test [5].

With RIOK2 (UniProt Q9BVS4), the log2 fold change was 0.002 in test [1]; -0.018 in test [2]; 0.009 in test [3]; -0.023 in test [4]; -0.022 in test [5].

For RBBP7 (UniProt Q16576), the log2 fold change was -0.029 in test [1], 0.013 in test [2], 0.009 in test [3] and -0.042 in test [4].

In the case of SEC24D isoform 2 (UniProt O94855), the log2 fold change was -0.003 in test [1]; 0.006 in test [2]; -0.016 in test [3]; 0.033 in test [4]; 0.009 in test [5].

Regarding RPS9 (UniProt P46781), the log2 fold change in test [1] was 0.003; in test [2] it was 0.038; in test [3], -0.007; in test [4], 0.1; in test [5], 0.124.

Regarding RNF123 (UniProt Q5XPI4), the log2 fold change was -0.019 in test [1]; -0.024 in test [2]; 0.019 in test [3]; 0.005 in test [4]; 0.047 in test [5].

In the case of RPS18 (UniProt P62269), the log2 fold change in test [1] was -0.009; in test [2] it was 0.046; in test [3] it was 0.024; in test [4] it was -0.003; in test [5], -0.075.

For the target RAB3IL1 (UniProt E9PK89), the log2 fold change was -0.109 in test [1]; 0.057 in test [2]; 0.014 in test [3]; -0.189 in test [4]; -0.006 in test [5].

Take RAPGEF2, A0A2R8YGD3: the log2 fold change in test [1] was -0.043; in test [2], 0.021; in test [3], -0.046; in test [4] it was -0.003; in test [5], -0.32 (active).

In the case of RPL8 (UniProt P62917), the log2 fold change in test [1] was -0.012; in test [2] it was -0.036; in test [3] it was -0.031; in test [4], 0.066; in test [5] it was 0.032.

RDH10 (UniProt Q8IZV5): the log2 fold change in test [1] was 0.147; in test [2] it was 0.018; in test [3], 0.006; in test [4], -0.051; in test [5], -0.06.

Turning to RAPGEF4 (UniProt Q8WZA2), the log2 fold change in test [1] was 0; in test [2] it was 0.092; in test [3] it was 0.06; in test [4], -0.274; in test [5], -0.558.

In the case of RPS6KB1 (UniProt P23443), the log2 fold change in test [1] is 0.029; in test [2], -0.051; in test [3], 0.027; in test [4] it was 0.023; in test [5] it was -0.018.

In the case of RDH14 (UniProt Q9HBH5), the log2 fold change is 0.123 in test [1]; -0.016 in test [2]; -0.076 in test [3]; 0.102 in test [4]; -0.058 in test [5].

Regarding RLIM (UniProt Q9NVW2), the log2 fold change is 0.049 in test [1] and 0.135 in test [2].

Regarding SEC61G (UniProt P60059), the log2 fold change was 0.269 in test [1]; -0.063 in test [2]; -0.016 in test [3]; -0.065 in test [4]; -0.225 in test [5].

RINT1 (UniProt Q6NUQ1): the log2 fold change was -0.021 in test [1]; -0.008 in test [2]; 0.019 in test [3]; -0.008 in test [4]; 0.026 in test [5].

For the target RASA3 (UniProt Q14644), the log2 fold change in test [1] is -0.066; in test [2] it was 0.149; in test [3], 0.078; in test [4], 0.078; in test [5], 0.047.

Regarding SAR1A (UniProt Q9NR31), the log2 fold change in test [1] was 0.066; in test [2], 0.038; in test [3], 0.005; in test [4] it was -0.116; in test [5] it was -0.009.

For RBM23 isoform 2 (UniProt Q86U06), the log2 fold change in test [1] was -0.118; in test [2], -0.084; in test [3], 0.06; in test [4], 0.011; in test [5] it was -0.002.

In the case of RHOA (UniProt P61586), the log2 fold change in test [1] was 0.177; in test [2], 0.06; in test [3] it was 0.038; in test [4], 0.02; in test [5] it was 0.07.

On to RAP1B (UniProt F5GZG1), for which the log2 fold change is -0.082 in test [1]; -0.124 in test [2]; 0.023 in test [3]; -0.019 in test [4]; -0.282 in test [5].

Consider RFC5 (UniProt P40937), for which the log2 fold change in test [1] is -0.024; in test [2] it was 0.018; in test [3], 0.041; in test [4], 0.034; in test [5], 0.027.
